Most compounds without a hit are left out; they make up all but 4.1% or so of the library.
DAX1 inh-1: NR0B1 (DAX1) inhibition; actives 0.99% (n = 340,000); inhibition, % at 6.75 µM; P51843; HEK293 Gal4-DAX1 luciferase reporter, luminescence;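 active = inhibition above the mean over all tested compounds plus 3 SD, cut at about 4.2% in these data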;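 also: 0% = DAX1-transfected cells with DMSO and 100% = empty-vector control cells with DMSO; inhibition shows as a rise in luminescence from relieved DAX1 repression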
Target sequence (P51843 207-470 limits assumed): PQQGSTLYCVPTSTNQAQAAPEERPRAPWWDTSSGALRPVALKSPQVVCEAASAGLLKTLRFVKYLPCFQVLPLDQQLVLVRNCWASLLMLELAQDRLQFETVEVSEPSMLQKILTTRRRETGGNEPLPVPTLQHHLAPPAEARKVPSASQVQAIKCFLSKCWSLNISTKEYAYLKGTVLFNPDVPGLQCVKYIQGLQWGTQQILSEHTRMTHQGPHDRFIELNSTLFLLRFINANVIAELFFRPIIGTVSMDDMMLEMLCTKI
hgDAF12 agonist: hgDAF-12 agonism, primary luciferase screen. HEK293 GAL4-hgDAF12 UAS-luciferase reporter, agonist luminescence; normalized to butyrate control. activation, % at 6.8 µM. actives 1.8% (n = 370,000);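 active = activation above a cutoff set at the mean of all screened compounds plus 3 SD, cut at about 10% in these data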;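 also: 0% = DMSO wells and 100% = sodium butyrate wells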
hcDAF12 agonist: H. contortus DAF-12 activation, primary screen. HEK293 hcDAF-12 lit1-tk-luc reporter, luminescence; 0% DMSO, 100% Δ7-dafachronic acid. activation, % at 6.8 µM. actives 1.4% (n = 370,000);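 active = activation above the mean of all tested compounds plus 3 SD, cut at about 5.5% in these data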;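 also: 100% = response to 3 µM Δ7-dafachronic acid high control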
ssDAF-12 act: S. stercoralis DAF-12 activation, primary screen. HEK293 ssDAF-12/GRIP1 lit1-tk-luc reporter, luminescence; % of 3 µM dafachronic acid response. activation, % at 6.8 µM. actives 1% (n = 370,000). AID 652126;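 active = activation above the mean over all tested compounds plus 3 SD, cut at about 0.9% in these data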;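 also: 0% = DMSO-only wells and 100% = 3 µM delta7-dafachronic acid wells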
DAX1 inh-2: DAX1 (NR0B1) inhibition, primary screen; HEK293T StAR-luciferase reporter, SF-1/DAX-1 repression relief; inhibition, % at 6.8 µM; actives 1.1% (n = 370,000); AID 652010;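 active = inhibition above the mean over all tested compounds plus 3 SD, cut at about 3.6% in these data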;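 also: 0% = DAX-1 cells with DMSO and 100% = cells lacking DAX-1 with DMSO; higher inhibition means more luminescence from relief of DAX-1 repression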
LXR ag: activates human LXR-beta, counter-screen for hcDAF-12 agonists. 3,400 tested, under 10 active. shares compounds with hcDAF12 agonist. activation, % at 6.8 µM. HEK293 Gal4-LXR tk-luc reporter, luminescence, 24 h; normalized: DMSO 0%, positive control 100%;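 active = mean percent activation of the reporter above a cutoff set as the average over tested compounds plus their standard deviation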
Target sequence (P55055 whole entry, looked up, the tested form may be a part): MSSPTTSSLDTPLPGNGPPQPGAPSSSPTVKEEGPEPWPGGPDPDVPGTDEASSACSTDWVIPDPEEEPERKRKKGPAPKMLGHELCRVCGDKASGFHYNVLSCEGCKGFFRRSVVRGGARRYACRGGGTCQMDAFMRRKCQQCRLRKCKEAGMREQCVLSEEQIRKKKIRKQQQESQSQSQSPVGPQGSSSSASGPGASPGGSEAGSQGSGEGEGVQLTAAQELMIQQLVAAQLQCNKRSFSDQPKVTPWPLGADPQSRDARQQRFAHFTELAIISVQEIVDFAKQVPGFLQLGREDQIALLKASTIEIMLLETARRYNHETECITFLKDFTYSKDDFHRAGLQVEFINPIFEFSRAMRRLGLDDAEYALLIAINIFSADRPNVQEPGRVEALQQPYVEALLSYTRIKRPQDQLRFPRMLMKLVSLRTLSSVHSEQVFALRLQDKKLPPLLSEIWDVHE
hcDAF12 ag: confirmation of H. contortus DAF-12 agonists; actives 61% (n = 3,400); activation, % at 6.8 µM; shares compounds with hcDAF12 agonist; HEK293 hcDAF-12 lit1-tk-luc reporter, luminescence; % of Δ7-dafachronic acid response; AID 743032;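 active = mean activation across triplicate tests above the threshold derived from the earlier primary screen, cut at about 5.5% in these data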;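 also: 0% = DMSO only wells and 100% = 3 µM Δ7-dafachronic acid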
An asterisk follows results filed as active; . = no result given.

SMILES | DAX1 inh-1 | hgDAF12 agonist | hcDAF12 agonist | ssDAF-12 act | DAX1 inh-2 | LXR ag | hcDAF12 ag
O=C(Nc1nc2c(s1)CCCC2)c1cccs1 | -1.5 | 9.6 | 9.5* | 0.7 | 3.0 | 1.3 | 6.1*
Cc1cn(CCC(=O)Nc2ccc(N3CCOCC3)cc2)c2ccccc12 | 1.4 | 6.6 | 2.5 | -0.8 | 0.9 | . | .
Cc1cccc(N2O[C@H]3C=C[C@@H]2C3)n1 | . | 2.1 | 9.4* | -0.3 | 0.2 | -0.1 | 5.6*
CCN1Cc2nnn(Cc3ccc(C)cc3)c2-c2ccccc2S1(=O)=O | . | -0.9 | -0.5 | -1.0 | -1.3 | . | .
Cc1c[nH]c2cccc(-c3cccc4ccccc34)c12 | . | 2.0 | 0.3 | -0.7 | 0.7 | . | .
COc1ccc(Nc2nnc(SCC(=O)c3cc4ccccc4o3)s2)cc1 | 4.1 | 5.6 | 10.0* | 2.0* | 2.2 | 0.0 | 5.2
O=C(Nc1nc2cc3c(cc2s1)OCCO3)C1=COCCO1 | -7.6 | -17.5 | -5.9 | -3.3 | -3.2 | . | .
O=[N+]([O-])c1cccc(OCCCN2CCC(C(O)(c3ccccc3)c3ccccc3)CC2)c1 | . | 0.8 | -1.4 | -1.7 | -0.5 | . | .
O=C(NC(=S)Nc1ccc(O)cc1)C1CCCC1 | 0.7 | 3.9 | 2.7 | -1.1 | -0.2 | . | .
Nc1cccc(-c2nc3ccccc3[nH]2)c1 | 1.4 | 7.7 | 8.0* | -1.2 | 2.3 | 0.3 | 5.3
C=C(C)/C=C1/CN(Cc2ccc3c(c2)OCO3)C(=N)N1C(=O)OCc1ccccc1 | . | -0.9 | 1.8 | -1.2 | -0.7 | . | .
CC(=O)c1ccc(NC(=O)c2sc3nc(C)c(C)c(C)c3c2N)cc1 | 6.7* | 10.3 | 8.2* | 1.2* | 2.4 | 0.6 | 5.8*
COc1ccc(CNC(=O)c2ccc(N3CCOCC3)c([N+](=O)[O-])c2)cc1 | -0.1 | -0.9 | 0.4 | -1.4 | -0.6 | . | .
CC(CSC(=O)c1ccccc1)C(=O)N1c2ccccc2CC1C(=O)O (stereo not drawn) | . | 5.5 | 7.5* | 0.8 | 0.2 | -0.3 | 5.4
Cc1ccc2sc(-c3ccc(NC(=O)CCN4C(=O)c5ccccc5C4=O)cc3)nc2c1 | . | 8.8 | 10.0* | 0.8 | 2.3 | 1.9 | 9.0*
COC(=O)Cn1c(=NC(=O)C2CC2)sc2c(C)cc(C)cc21 | -1.0 | 0.3 | -1.0 | -1.3 | 0.3 | . | .
O=[N+]([O-])c1cccc(C2Nc3cccc4cccc(c34)N2)c1 | 1.0 | 0.7 | -2.3 | -1.4 | 0.6 | . | .
CCOC(=O)N1CCC(NC(=O)c2cc3c(-c4ccc(Cl)cc4)nn(C)c3s2)CC1 | 0.3 | 0.3 | 7.8* | 0.2 | 1.1 | -0.4 | 0.5
Cc1ccc2nc(-c3ccc(N)cc3)sc2c1 | . | 8.6 | 11.4* | 1.6* | 4.2* | 1.7 | 12.6*
CCOC(=O)C/C(=N\Nc1ncnc2ccccc12)c1ccccc1 | 1.1 | 5.9 | 11.1* | 0.8 | 1.6 | 0.0 | 4.9
CN(CC(=O)Nc1cccc(F)c1)C(=O)c1cn2ccccc2n1 | 0.8 | -0.5 | -1.5 | -0.4 | 0.1 | . | .
O=C1CCC(=O)N1c1ccc(-c2nc3ccccc3s2)cc1 | 2.7 | 4.4 | 7.3* | 0.1 | 2.7 | 1.7 | 9.5*
Cc1ccc(Nc2nc3ccccc3o2)cc1F | 2.2 | 11.8* | 7.3* | 0.6 | 4.0* | 0.7 | 5.2
COC(=O)[C@@]12C[C@@H](CC(=O)NCC3CCCCC3)C(=O)N(CCc3ccc(OC)c(OC)c3)C1=CCC(C)(C)C2 | . | -3.2 | -0.7 | -1.3 | 0.6 | . | .
Cc1noc(C)c1COc1ccccc1C(=O)NCCc1ccc(Cl)cc1 | 0.4 | 0.3 | -0.5 | -1.4 | 1.0 | . | .
SMILES | DAX1 inh-1 | hgDAF12 agonist | hcDAF12 agonist | ssDAF-12 act | DAX1 inh-2 | LXR ag | hcDAF12 ag
O=C(Nc1ccccc1Cl)C(=O)c1cn(CC(=O)N2CCOCC2)c2ccccc12 | 2.4 | 6.7 | 7.6* | 0.3 | 0.7 | 0.9 | 8.6*
O=C(CSc1nnc(Nc2ccccc2F)s1)c1cc2ccccc2o1 | 0.1 | 1.9 | 7.8* | -0.1 | -0.2 | 0.0 | 2.8
Cc1ccc2nc(-c3sc4nc(C)cc(C)c4c3N)[nH]c2c1 | -0.2 | 4.3 | 16.6* | 2.3* | 4.0* | 2.3 | 24.3*
Cc1nc(NC(=O)c2ccc(F)cc2)nc2cc3c(cc12)OCO3 | 2.6 | 2.1 | -0.6 | -1.5 | 0.5 | . | .
NC(=O)c1c(NC(=O)c2ccccc2F)sc2c1CCCC2 | 5.4* | 12.9* | 9.0* | 0.3 | 2.6 | 1.1 | 7.3*
CC(=O)Nc1ccc(C(=O)Nc2ccc(S(=O)(=O)N3CCOCC3)cc2)cc1 | 1.1 | -1.1 | -0.4 | -0.9 | -0.5 | . | .
CC(C)C(=O)N1CC[C@H]2[C@H](CCCN2Cc2ccc(F)cc2)C1 | . | 2.4 | -3.6 | -1.1 | 0.4 | . | .
CC(=O)OCc1nc2ccccc2s1 | 2.3 | 11.7* | 7.7* | 0.3 | 4.0* | 1.1 | 12.0*
O=C(NC(=S)Nc1nc(-c2ccccc2)cs1)c1cccs1 | 0.1 | 2.9 | 8.2* | -0.3 | 0.0 | -0.2 | 5.3
Nn1c(SCC(=O)NC2CCCCC2)nnc1-c1cc(-c2ccc(F)cc2)n[nH]1 | . | 6.9 | -1.1 | -0.6 | -0.3 | . | .
Cc1nn(-c2ccccc2)c2c1C1(C(=O)N(C)c3ccccc31)N(c1ccccc1)C(=O)N2 (stereo not drawn) | -1.6 | 2.5 | 6.6* | 0.1 | 2.0 | -0.2 | 3.6
CCCCCCCCN1C(=O)[C@H](CC(=O)NCCCC)C[C@@]2(C(=O)OC)CC(C)(C)CC=C12 | . | 5.6 | -0.9 | -1.3 | 0.0 | . | .
Cc1ccccc1Cn1cc(CN2[C@H](CC(C)C)COc3cc(Br)ccc3S2(=O)=O)nn1 | . | 5.5 | -0.7 | -0.4 | 1.8 | . | .
CSc1ccccc1NC(=O)c1cc(CC(C)C)on1 | 0.5 | 10.6* | 7.5* | 0.2 | 2.0 | 0.5 | 3.8
O=C(C1CC1)C1(C(=O)N2CCOCC2)CC(c2ccccn2)=NO1 (stereo not drawn) | . | -0.5 | -1.8 | -1.6 | 1.1 | . | .
CCCCCc1ccc(-c2nnc(N)s2)cc1 | 2.0 | 7.7 | 1.9 | -0.2 | 0.9 | . | .
O=P1(O)C=C(c2ccccc2)OC(c2ccccc2)=C1 | 0.2 | 7.5 | 9.9* | 1.4* | 0.9 | 0.6 | 11.2*
COC(=O)Cc1c(O)ccn(CCc2c[nH]c3ccccc23)c1=O | 0.7 | 3.8 | 0.0 | -1.5 | -0.3 | . | .
Cc1cccc(C(=O)OCC(=O)N2CCCC2=O)c1[N+](=O)[O-] | 1.1 | -0.3 | 0.5 | -1.1 | 0.8 | . | .
Cc1nnc(NC(=O)c2ccc(-c3ccc(Cl)cc3)o2)s1 | 0.1 | -2.0 | -1.8 | -1.3 | 0.8 | . | .
Fc1ccc(-n2nnc(-c3cnc4ccccc4c3)n2)cc1 | -1.3 | 10.9* | 9.6* | 0.4 | 2.8 | 0.1 | 1.1
CC(=O)c1cc(-c2ccc(Cl)c(Cl)c2)c(=O)n2c1CCC2 | . | 2.0 | -0.4 | -0.3 | -0.6 | . | .
